Screens (PubChem BioAssay)
Rows were chosen to be rich in hits. Some 0.96% of all compounds tested hit in one or more screens of this group.
F-actin modifier: cytoskeleton assembly modification | 0.18% of 91,000 active | inhibition, % at 2 µM | HUVEC TNFa F-actin phalloidin imaging, high content;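 active = inhibition above the batch mean plus 3 SD and confirmed as a hit by visual image inspection, cut at about 30% in these data, passing the limit was not always enough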
sEH activator: increases human soluble epoxide hydrolase activity | P34913 | purified human sEH enzymatic activity, activator screen | activation, % at 2 µM | 0.04% of 91,000 active | AID 717; in the data active = activation above about 37%
Target sequence (P34913 whole entry, looked up): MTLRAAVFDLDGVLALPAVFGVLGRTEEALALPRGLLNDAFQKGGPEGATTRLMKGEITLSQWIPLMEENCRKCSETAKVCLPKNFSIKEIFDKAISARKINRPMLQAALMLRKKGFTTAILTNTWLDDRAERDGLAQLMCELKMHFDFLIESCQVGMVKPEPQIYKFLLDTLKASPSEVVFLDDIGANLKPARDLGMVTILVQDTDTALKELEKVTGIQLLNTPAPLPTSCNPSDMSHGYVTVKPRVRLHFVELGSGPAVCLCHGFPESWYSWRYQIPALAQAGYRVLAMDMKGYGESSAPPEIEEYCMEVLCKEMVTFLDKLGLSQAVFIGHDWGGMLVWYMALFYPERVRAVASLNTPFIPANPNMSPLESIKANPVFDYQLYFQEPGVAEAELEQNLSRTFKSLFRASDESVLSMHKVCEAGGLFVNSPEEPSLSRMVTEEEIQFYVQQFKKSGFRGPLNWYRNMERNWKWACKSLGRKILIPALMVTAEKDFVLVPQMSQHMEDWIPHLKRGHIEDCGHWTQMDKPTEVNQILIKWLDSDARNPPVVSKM
E-sel TNF inh: blocks E-selectin expression induced by TNF alpha. HUVEC TNFa-induced E-selectin immunofluorescence, high content. inhibition, % at 2 µM. 0.71% of 120,000 active. AID 1246;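 active = inhibition above the batch mean plus 3 SD, and confirmed as a hit on visual image review, cut at about 43% in these data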;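 also: 0% = TNF-stimulated DMSO wells and 100% = unstimulated control wells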
sEH inhibitor: blocks human soluble epoxide hydrolase activity; recombinant human sEH enzymatic activity assay; inhibition, % at 2 µM; 0.34% of 91,000 active; P34913; in the data active = inhibition above about 80%
Phagocytosis inh: blocks phagocytosis by macrophages; inhibition, % at 5 µM; 0.07% of 110,000 active; J774A.1 macrophage IgG-bead phagocytosis, imaging;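 active = inhibition above the mean of the plate negative controls plus 5 SD, cut at about 13% in these data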;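 also: phagocytic index as fraction of beads internalized from green versus red external bead signal; plate controls were DMSO negative control for no effect and cytochalasin-D positive control for full effect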
SDO1 yeast rescue: sdo1-depleted yeast growth rescue; 0.21% of 140,000 active; AID 817; S. cerevisiae sdo1-depleted JHY4D growth rescue, OD600 30 h; stronger effect = higher value; pdr5 snq2 efflux-pump mutant strain; z-score at 10 µM;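 active = z-score above 3 at both the 24 hr and the 30 hr optical density reads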;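 also: z-score against mean and SD of all compound wells on the same plate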
sdo1 rescue conf: confirmation of growth rescue in SDO1-depleted yeast, bone marrow failure | shares compounds with SDO1 yeast rescue | S. cerevisiae JHY4D (SDO1-depleted) growth rescue, OD600, 30 h; stronger effect = higher value; efflux-deficient strain, SNQ2 and PDR5 mutated | OD recovery (test concentration not listed) | 44% of 440 active | AID 949;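 active = yeast growth recovered at 30 hours, either rising with dose fitted slope above 0.001 or with average optical density gain above 0.07, some results past the limit were not filed as active; inactive = growth falling with dose or no effect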;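 also: gain in OD600 from 0 h to 30 h averaged across all seven doses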
Starred values were filed as active, the others as inactive; / = not tested or not shown.

SMILES | F-actin modifier | sEH activator | E-sel TNF inh | sEH inhibitor | Phagocytosis inh | SDO1 yeast rescue | sdo1 rescue conf
CCOc1cc(S(=O)(=O)NCc2ccccc2)ccc1F | -2.8 | 2.4 | 15.2 | -1.1 | -1.5 | 1.16 | /
O=C(NCc1ccc2c(c1)OCO2)c1cc(-c2ccc(Cl)cc2Cl)on1 | -12.3 | -3.9 | 5.1 | 5.5 | / | 0.92 | 0.0237
CCOCCCNC(=O)CS(=O)(=O)Cc1nc(-c2cccc(OC)c2)oc1C | 5.5 | 1.6 | 0.2 | 2.2 | -0.3 | 11.6* | 0.073*
COc1ccc(Br)cc1/C(C)=N/NC1=NCCN1 | 9.5 | -3.5 | -0.3 | 5.3 | 2.9 | 0.22 | /
Cn1c(SCc2ccc(C#N)cc2)nnc1-c1ccccc1 | -13.9 | 20.0 | 10.6 | -20.6 | 0.7 | 0.48 | /
CCCN(CC1CC1)C(=S)Nc1ccc(Oc2ccccc2)cc1 | / | / | -11.3 | / | -5.1 | -1.35 | /
CCN1C(c2ccccc2)=C(c2ccccc2)S/C1=C\C=C1/SC(=S)N(C)C1=O | -3.4 | 11.4 | 15.4 | -12.3 | / | / | /
Cc1cccc(C)c1C(OCCN(C)C)C1CCCCC1 (stereo unspecified) | / | / | / | / | -1.0 | 0.19 | /
COc1ccc(O)c(CNc2ccccc2F)c1 | / | / | -7.3 | / | / | / | /
Cc1cc(NS(=O)(=O)c2ccc(NC(=S)NC(=O)c3ccccc3)cc2)no1 | / | / | 8.7 | / | -7.7 | 2.08 | 0.069
O=C(N1CCN(c2ccccc2)CC1)C(F)(F)C(F)(F)F | / | / | -5.9 | / | 0.2 | 3.42* | 0.042
Cc1ccc(NC(=O)NC2CCCCC2)cc1Cl | 0.9 | -95.2 | 26.7 | 95.1* | -3.2 | -1.53 | /
Cc1ccccc1CN1C(=O)C2(OCCCO2)c2ccccc21 | 64.5* | -1.6 | -5.4 | -1.6 | 2.2 | 0.27 | /
COc1cc(NC(=S)NC(=O)c2ccccc2F)ccc1NC(=O)c1ccco1 | / | / | / | / | -2.4 | 2.25 | 0.07
Cc1cc(Cl)c(OCCCNCc2ccccc2)c(Br)c1 | -2.7 | -76.0 | 7.4 | 76.0 | 3.2 | 4.22* | 0.0584
O=C(CNC(=O)c1ccccc1Cl)OC1CCOC1=O (stereo unspecified) | / | / | -36.9 | / | / | / | /
O=C(c1cccc(F)c1)N1CCN(S(=O)(=O)c2ccc(C(F)(F)F)cc2)CC1 | 21.4 | -3.7 | 82.8* | 5.0 | -0.8 | 0.14 | /
CCn1c(COc2c(C)cccc2C)nnc1SCC(=O)N1CCN(c2ccccc2)CC1 | 3.9 | 15.8 | -19.1 | -14.9 | -0.7 | -0.87 | /
COC(=O)c1cc(C#N)c(NCc2ccccc2)nc1C | 5.9 | -1.0 | / | 1.9 | 2.1 | 13.9* | 0.0872*
O=C(c1ccccc1)C(Nc1ccccn1)c1ccccc1 (stereo unspecified) | / | / | -41.9 | / | / | / | /
Cc1cc(C)c(S(=O)(=O)N2CCCOC2CNC(=O)C(=O)NCc2cccs2)c(C)c1 (stereo unspecified) | / | / | -5.3 | / | 5.1 | -0.96 | /
O=C(/C=C/c1cccc(OCc2ccccc2)c1)c1cccnc1 | / | / | / | / | -4.9 | -1.88 | /
CCOC(=O)/C=C/S(=O)(=O)c1ccc(NC(C)=O)cc1 | 9.4 | 4.9 | 76.2* | -3.4 | -0.9 | 0.3 | /
CCOC(=O)CN1C(=O)C(O)(CC(=O)c2cccc(OC)c2)c2ccccc21 (stereo unspecified) | -27.8 | 13.5 | -11.0 | -15.7 | -0.1 | 1.02 | /
CC(C)c1ccc(/C=N/NC(=O)c2c(Cl)cnn2C)cc1 | / | / | / | / | -1.9 | 5.07* | 0.0909*
SMILES | F-actin modifier | sEH activator | E-sel TNF inh | sEH inhibitor | Phagocytosis inh | SDO1 yeast rescue | sdo1 rescue conf
COc1ccc(CCNC(=O)C2CCN(Cc3nc(-c4ccccc4F)oc3C)CC2)cc1OC | 19.5 | -17.0 | -30.7 | 17.4 | 0.9 | -0.01 | /
CCC(=O)NC1(C(F)(F)F)C(=O)Nc2c1c(=O)[nH]c(=O)n2Cc1ccco1 (stereo unspecified) | -41.8 | 0.5 | 11.8 | -0.6 | 1.1 | 14.8* | 0.0766
O=c1ccc(OCCOc2ccccc2)nn1-c1ccccc1 | / | / | / | / | -6.4 | 12.2* | 0.0823*
CCn1c(Cc2cccs2)nnc1SCC(=O)NC(C)(C)C | / | / | 16.9 | / | / | / | /
CC1CCCN(Cc2csc(N)n2)C1 (stereo unspecified) | / | / | -27.0 | / | / | / | /
COCCn1c(COc2ccc(OC)cc2)nc2ccccc21 | -7.6 | -18.1 | -15.7 | 19.3 | 3.1 | -0.62 | /
O=C(NCc1ccco1)C(=O)NCc1ccccc1Cl | / | / | -13.0 | / | -1.1 | 0.44 | /
CCC(Sc1nc2c(cnn2-c2ccc(Cl)cc2)c(=O)[nH]1)C(=O)OC (stereo unspecified) | / | / | -15.9 | / | 0.0 | -1.55 | /
Cc1ccc(S(=O)(=O)NCCCOC(=O)Nc2ccncc2)cc1 | -27.1 | 11.3 | -0.3 | -10.9 | -0.5 | 0.26 | /
